# Reference: PubChem BioAssay (Tox21)
# Inconclusive results are not listed. Values without a mark were called inactive. Calls of active or inactive are those of the source. Calls follow the shape of the dose curve; as a rule, active = well fitted inhibition curve with a large enough effect in the repeat runs; inconclusive = weak or mixed curves; inactive = no such curve, though single readings can be large or run the other way.
# Target: Cytochrome P450 1A2 (Homo sapiens) (UniProt P05177)
# Experiment: Cytochrome P450 Family 1 Subfamily A Member 2 (CYP1A2) small molecule antagonists: luciferase reporter qHTS assay (AID 1671199); also: nearly all actives have a fitted effect of over 50% in size
# Details: P450-Glo CYP1A2 enzyme, luciferin luminescence, 1 h; series mostly up to 115 µM; activity change, negative = inhibition: at the top concentration
# Description: National Center for Advancing Translational Sciences [NCATS]
# U.S. Environmental Protection Agency [EPA]
# National Institutes of Environmental Health Sciences [NIEHS]
# National Toxicology Program [NTP]
# U.S. Food and Drug Administration [FDA]
# Cytochrome P450 (CYP) enzymes are membrane-bound hemeproteins that play a key role in metabolism of drugs and xenobiotics. Evaluation of the effect of chemicals on CYP isozymes is useful to minimize the adverse drug reactions and toxicities in drug development process. Tox21 chemicals were tested for their effect on CYP enzyme activities by using P450-Glo (TM) screening systems (Promega Corporation, Madison, WI). These systems provide a luminescent method containing proluciferin substrates and are converted to luciferin products by CYP isozymes. The luciferin products formed are detected with a luciferin detection reagent, and the amount of light produced is proportional to CYP activity. P450-Glo (TM) CYP1A2 screening system (Catalog. No. V9770) was used to detect the compounds that interfere in CYP1A2 activity. The positive control compound used for CYP1A2 assay is furafylline (Sigma-Aldrich, St. Louis, MO).
# Tox21 Assay Protocol Summary:
# Two ul of enzyme-substrate mix was dispensed into medium binding white/solid 1536-well plates (Greiner Bio-One North America Inc., Monroe, NC) using a BioRaptr Flying Reagent Dispenser (FRD, Beckman Coulter, Brea, CA). Compounds dissolved in DMSO and positive control (furafyllline) were transferred to the assay plates at 23 nl using a Pintool station (Wako, San Diego, CA). The assay plates were incubated at room temperature for 10 min. Then 2 ul of NADPH regeneration solution was added to each well of the assay plates using an FRD and incubated at room temperature for 1 h. The reaction was stopped by adding 4 ul of detection reagent using an FRD and after 20 min incubation at room temperature the luminescence signal was measured using a ViewLux plate reader (Perkin Elmer, Shelton, CT). Data were expressed as relative luminescence units.
# % is scaled to controls: 0 for no effect and ±100 for the full control effect; potency is read from the fitted curve at half-maximal effect.
# Sequence of Cytochrome P450 1A2 (Homo sapiens) (P05177 whole entry, looked up): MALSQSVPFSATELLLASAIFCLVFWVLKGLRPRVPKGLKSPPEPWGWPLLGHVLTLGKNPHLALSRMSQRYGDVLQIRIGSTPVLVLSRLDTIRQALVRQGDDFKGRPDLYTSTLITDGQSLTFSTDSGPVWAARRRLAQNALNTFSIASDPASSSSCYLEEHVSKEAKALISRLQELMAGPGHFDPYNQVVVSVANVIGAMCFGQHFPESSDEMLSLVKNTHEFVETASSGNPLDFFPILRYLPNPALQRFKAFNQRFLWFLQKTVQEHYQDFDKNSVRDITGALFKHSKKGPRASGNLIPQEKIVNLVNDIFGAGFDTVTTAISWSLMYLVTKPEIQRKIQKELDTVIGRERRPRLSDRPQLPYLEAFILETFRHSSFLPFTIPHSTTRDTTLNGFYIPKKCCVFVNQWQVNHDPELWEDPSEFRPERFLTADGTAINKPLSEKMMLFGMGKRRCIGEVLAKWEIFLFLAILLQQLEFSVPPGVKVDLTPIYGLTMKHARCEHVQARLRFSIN
Structure (SMILES),Potency,"activity change, negative = inhibition"
CC(O)(c1ccc(Cl)cc1)c1ccc(Cl)cc1,31.7 µM (active),
Oc1ccc(Cl)cc1C1CCCC1,22.4 µM (active),
CC(C)(C)C1=CC(=O)C(C(C)(C)C)=CC1=O,17.4 µM (active),
CCCCCCCCOC(=O)c1cc(O)c(O)c(O)c1,71 µM (active),
[Cl][Sc]([Cl])[Cl],,-9.19%
CCCCCCCCCCCCN1CCCC1=O,28.3 µM (active),
CCOC=C(C(=O)OCC)C(=O)OCC,,-25.3%
NCc1ccco1,,-1.33%
CN(C/C=C/c1ccccc1)Cc1cccc2ccccc12,12.9 µM (active),
CC1(C)[C@H]2CC[C@]1(C)C(=O)C2,,-21.5%
CC(C)(C)c1ccc(OC2CCCCC2O)cc1 (stereo not given),35.6 µM (active),
C=C(C)C1CCC(C)CC1O (stereo not given),,-2.5%
C1CCSC1,,-15.5%
Cc1c(Cl)c(=O)oc2cc(O)ccc12,17.8 µM (active),
C=CC(=O)OCCOC1C2CCC1C1CC=CC12 (stereo not given),,-16.8% [at 23.6 µM]
CCCC(C)C=O (stereo not given),,-10.1%
O=C1CCC(=O)N1,,-2.33%
CSc1ccc(O)cc1C,63.3 µM (active),
Cc1ccc(S(=O)(=O)C(I)I)cc1,31.7 µM (active),
CN1CCN(C)CC1,,-15.6%

Structure (SMILES),Potency,"activity change, negative = inhibition"
CC(C)c1ccc2sc3ccccc3c(=O)c2c1,7.1 µM (active),
CCc1cccc(CC)c1,,-15.4%
[Cl][Eu]([Cl])[Cl],,-16.1%
Nc1cc([N+](=O)[O-])ccc1Cl,17.8 µM (active),
CCOC(=O)OC(=O)OCC,,-7.99%
Cc1ccc2sc3cccc(C)c3c2c1,2.52 µM (active),
c1ccc2c(c1)-c1ccc3ccc4cccc5cc-2c1c3c45,0.219 µM (active),
C=CC(=O)O[C@H]1C[C@@H]2CC[C@@]1(C)C2(C)C,,-19.4%
O=[N+]([O-])c1ccc(O)c2ncccc12,,-18.9% [at 53 µM]
CN1CC[C@H](c2c(O)cc(O)c3c(=O)cc(-c4ccccc4Cl)oc23)[C@H](O)C1,,-17.2% [at 53 µM]
C=CC(=O)OCC(Br)CBr (stereo not given),,-5.48%
Cn1ccnc1,,0.274%
COc1cc(OC)nc(NC(=O)NS(=O)(=O)Nc2ccccc2C(=O)N(C)C)n1,63.3 µM (active),
O=C(O)CN(CCCN(CC(=O)O)CC(=O)O)CC(=O)O,,-0.26% [at 23.6 µM]
c1ccc2occc2c1,28.3 µM (active),
CCSCC,,-14.4%
CC(C)C(=O)C(C)C,,-2.4%
CCCC(=O)c1cc(O)c(O)cc1O,37.7 µM (active),
Clc1ccc2c(Cl)ccnc2c1,5.64 µM (active),
CCOc1ccc([N+](=O)[O-])cc1,32.2 µM (active),
